# Screens as filed in PubChem.
# FECH inh: blocks human mitochondrial ferrochelatase activity; 3.3% of 20,000 active; purified FECH, Ni-mesoporphyrin absorbance 550 nm; P22830; calls only at 10 µM (by protocol);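 active = enzyme reaction rate more than 3 SD below the solvent-only control wells on the same plate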;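 note: lower slope than DMSO wells means FECH inhibition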
# An asterisk follows results filed as active; i = inactive; + = active, no number. Many of the other results were omitted from the sample, so hits are more common in it than they were.
SMILES,FECH inh
COc1ccc(NC(=O)CSc2cc(N3CCCCC3)ncn2)cc1OC,i
CCCC(C)CN1CCC(n2cc(CN(C)C)nn2)CC1 (centres undefined),+
COc1ccc(-n2c(CN3CCN(S(=O)(=O)c4c(C)cc(C)cc4C)CC3)nc3cccnc32)cc1,i
CCc1ccc(NS(=O)(=O)c2cc(N3C(=O)CCS3(=O)=O)ccc2OC)cc1,i
Cc1ccc(C2=CC(c3ccc(C)cc3)n3nc(NS(=O)(=O)c4ccccc4)nc3N2)cc1 (centres undefined),+
CCCc1cc(=O)n2[nH]c(CNc3c(C)cccc3C)nc2n1,i
COc1ccc(N2C(=O)CCS2(=O)=O)cc1S(=O)(=O)N1CCN(c2ccccc2F)CC1,i
CCc1c(C)nc2ncnn2c1Sc1ccc(NC(=O)c2ccc(Br)cc2)cc1,+
CCCCCCNc1cc(C)nc2nc(-c3cccnc3)nn12,i
CC(=O)c1cccc(NC(=O)Cn2c(C(=O)OC(C)C)cc3ccsc32)c1,i
CCCNC(=O)C1CCN(c2ccc(-c3ccc(F)cc3)nn2)CC1,i
C(=C\c1ccccc1)/CN1CCC(n2cc(C3CCCC3)nn2)CC1,i
CCc1ccc(NS(=O)(=O)c2ccc(C(=O)N(C)C)s2)cc1,i
COc1ccccc1C(=O)Nc1ccccc1Sc1c(C)c(C)nc2ncnn12,i
CCc1ccc(S(=O)(=O)N2CCN(c3cc(-c4cccc(OC)c4)ncn3)CC2)cc1,i
O=C(Nc1cccc(Br)c1)N1CCC(n2cnc3cccnc32)CC1,i
CCCc1c(C)nc2ncnn2c1Sc1ccc(NC(=O)CC)cc1,i
COc1ccc(N2C(=O)CCS2(=O)=O)cc1S(=O)(=O)NCc1cccnc1,i
COc1ccc(CNC(=O)CN2CCCN(Cc3cccc(Cl)c3)S2(=O)=O)cc1,i
CCOC(=O)C1CCCN(S(=O)(=O)c2cc(N3C(=O)CCS3(=O)=O)ccc2C)C1 (centres undefined),+
Cc1ccc(C)c(CN2CC(=O)N(Cc3cccc(C(F)(F)F)c3)c3ccccc3S2(=O)=O)c1,i
Cc1cccc(C(=O)Nc2ccc(C)c(OCc3cc(=O)n4cccc(C)c4n3)c2)c1,i
Cc1ccc(C2=CC(c3ccccc3Cl)n3nc(NC(=O)c4ccccc4)nc3N2)cc1 (centres undefined),i
Cc1cccc(-n2c(CN3CCN(S(=O)(=O)c4ccc(Cl)cc4C)CC3)nc3cccnc32)c1,i
O=C(Nc1ncns1)c1cccc(CN2CC[C@H](O)C2)c1,i
SMILES,FECH inh
C=CCn1cc(CN(Cc2nccn2C)C2CC2)c(C)n1,i
CCCNCc1cc(=O)n2[nH]c(NCc3ccc(OC)cc3)nc2n1,+
CCn1nc(-c2ccccc2)c(-c2ccccc2)c(C(=O)Nc2ccc(S(N)(=O)=O)cc2)c1=O,+
CCN1CCN(Cc2cc(=O)n3[nH]c(-c4ccccc4C)nc3n2)CC1,i
CC(=O)c1ccc(N2CCN(S(=O)(=O)c3cc(C(=O)N4CCCCC4)cs3)CC2)cc1,i
Cc1ccc2nc(C)c(C(=O)NC3CC(=O)N(CCc4ccccc4)C3)n2c1 (centres undefined),i
CCCc1c(C)nc2ncnn2c1Sc1ccc(NC(=O)c2cccc(OC)c2)cc1,i
